From PubChem BioAssay (NCATS)
Inconclusive results are not listed. The source made the active and inactive calls. Calls follow the shape of the dose curve; as a rule, active = well fitted curve in the direction sought with a large enough effect; inconclusive = small, poorly fitted or top-dose-only effect, or another doubt; inactive = no such curve, though single readings can be large; an effect the other way counts as inactive or inconclusive.

Columns and labels:
NIH3T3 = assay: qHTS assay to identify novel small-molecules to repurpose for Merkel cell carcinoma treatment (AID 1296009); settings: MCC and control cell lines, CellTiter-Glo viability, 72 h; at 44.8 µM (top of the series) unless noted; also: nearly all actives have a fitted effect of over 60% in size
Method in brief: (§1)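 Luminescence from CellTiter-Glo, read 10 min after addition at room temperature, reported viability following a 72 hr, 37 degree celsius treatment with NPC or MIPE compounds in titration; values normalized to plate controls.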

UISO = assay: as above; settings: MCC and control cell lines, CellTiter-Glo viability, 72 h; series mostly up to 46 µM
Method in brief: as §1

WaGa = assay: as above; settings: MCC and control cell lines, CellTiter-Glo viability, 72 h; series mostly up to 46 µM
Method in brief: as §1

C33A = assay: Primary qHTS to identify gynecologic anti-cancer compounds using libraries of approved drugs and bioactive compounds (AID 1345084); settings: Gynecologic cancer cell panel viability, ATPlite luminescence, 48 h; series mostly up to 57.5 µM; also: nearly all actives have a fitted effect of over 55% in size
Method in brief: (§2)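 Cytotoxicity screen measuring ATP content by luciferase luminescence. Each compound is applied at five concentrations for 48 h at 37 C with 5% CO2.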

CAOV3 = assay: as above; settings: Gynecologic cancer cell panel viability, ATPlite luminescence, 48 h; series mostly up to 57.5 µM
Method in brief: as §2

CASKI = assay: as above; settings: Gynecologic cancer cell panel viability, ATPlite luminescence, 48 h; series mostly up to 57.5 µM
Method in brief: as §2

Es-2 = assay: as above; settings: Gynecologic cancer cell panel viability, ATPlite luminescence, 48 h; series mostly up to 57.5 µM
Method in brief: as §2

HeLa = assay: as above; settings: Gynecologic cancer cell panel viability, ATPlite luminescence, 48 h; series mostly up to 57.5 µM
Method in brief: as §2

Hek293T = assay: as above; settings: Gynecologic cancer cell panel viability, ATPlite luminescence, 48 h, control line for the selectivity index; series mostly up to 57.5 µM
Method in brief: as §2

JEG-3 = assay: as above; settings: Gynecologic cancer cell panel viability, ATPlite luminescence, 48 h; series mostly up to 57.5 µM
Method in brief: as §2

OV90 = assay: as above; settings: Gynecologic cancer cell panel viability, ATPlite luminescence, 48 h; series mostly up to 57.5 µM
Method in brief: as §2

PA-1 = assay: as above; settings: Gynecologic cancer cell panel viability, ATPlite luminescence, 48 h; series mostly up to 57.5 µM
Method in brief: as §2

SKOV3 = assay: as above; settings: Gynecologic cancer cell panel viability, ATPlite luminescence, 48 h; series mostly up to 57.5 µM
Method in brief: as §2

Tov-21-G = assay: as above; settings: Gynecologic cancer cell panel viability, ATPlite luminescence, 48 h; series mostly up to 57.5 µM
Method in brief: as §2

Tov112D = assay: as above; settings: Gynecologic cancer cell panel viability, ATPlite luminescence, 48 h; series mostly up to 57.5 µM
Method in brief: as §2

[1] = Drug repurposing screens with cells derived from glioblastoma tumor samples (AID 1345199); settings: GBM patient neurospheres viability, ATP luminescence, 48 h; also: nearly all actives have a fitted effect of over 40% in size; also: potency is read from the fitted curve at half-maximal effect
Method in brief: (§3)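 Primary testing used CD133+ neurospheres from four GBM patients, seven concentrations, 48 h exposure and ATP-based viability; confirmation added three slower-growing patient lines.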

astro = assay: as above; settings: viability, ATP luminescence, 48 h; series mostly up to 45.9 µM
Method in brief: as §3

[2] = at 45.9 µM (top of the series), tumour line B
[3] = at 45.9 µM (top of the series), tumour line D
[4] = at 46.1 µM (top of the series), tumour line C
[5] = at 46 µM (top of the series), tumour line A
% is scaled to controls: 0 for no effect and ±100 for the full control effect.

OC[C@]1(O)OC[C@@H](O)[C@H](O)[C@@H]1O
inactive: outcome (NIH3T3) | Potency (UISO) | Potency (WaGa) | Potency (C33A) | Potency (CAOV3) | Potency (CASKI) | Potency (Es-2) | Potency (HeLa) | Potency (Hek293T) | Potency (JEG-3) | Potency (OV90) | Potency (PA-1) | Potency (SKOV3) | Potency (Tov-21-G) | Potency (Tov112D) | activity, negative = cell killing [1, 2] 6.45% | activity, negative = cell killing [1, 3] -1.03% | activity, negative = cell killing [1, 4] 12.8% | Potency (astro)

Nc1c[n+](N2CCOCC2)no1
inactive: outcome (NIH3T3) | Potency (UISO) | Potency (WaGa) | Potency (C33A) | Potency (CAOV3) | Potency (CASKI) | Potency (Es-2) | Potency (HeLa) | Potency (Hek293T) | Potency (JEG-3) | Potency (OV90) | Potency (PA-1) | Potency (SKOV3) | Potency (Tov-21-G) | Potency (Tov112D) | activity, negative = cell killing [1, 2] 3.67% | activity, negative = cell killing [1, 3] -1.79% | activity, negative = cell killing [1, 5] -15.9% | activity, negative = cell killing [1, 4] -4.45% | Potency (astro)

OCc1cccnc1
inactive: outcome (NIH3T3) | Potency (UISO) | Potency (WaGa) | Potency (C33A) | Potency (CAOV3) | Potency (CASKI) | Potency (Es-2) | Potency (HeLa) | Potency (Hek293T) | Potency (JEG-3) | Potency (OV90) | Potency (PA-1) | Potency (SKOV3) | Potency (Tov-21-G) | Potency (Tov112D) | activity, negative = cell killing [1, 2] -6.38% | activity, negative = cell killing [1, 3] -1.28% | activity, negative = cell killing [1, 5] -22% | activity, negative = cell killing [1, 4] -5.89% | Potency (astro)

CCOC(=O)OCC/C(SC(=O)OCC)=C(\C)N(C=O)Cc1cnc(C)nc1N
inactive: outcome (NIH3T3) | Potency (UISO) | Potency (WaGa) | Potency (C33A) | Potency (CAOV3) | Potency (CASKI) | Potency (Es-2) | Potency (HeLa) | Potency (Hek293T) | Potency (JEG-3) | Potency (OV90) | Potency (PA-1) | Potency (SKOV3) | Potency (Tov-21-G) | Potency (Tov112D) | activity, negative = cell killing [1, 2] -4.41% | activity, negative = cell killing [1, 3] -10.3% | activity, negative = cell killing [1, 5] -26% | activity, negative = cell killing [1, 4] -10.1% | Potency (astro)

CCCCCOc1ccc(C2SC(=O)NC2=O)cc1OCC (stereo not given)
inactive: outcome (NIH3T3) | Potency (UISO) | Potency (WaGa) | Potency (C33A) | Potency (CAOV3) | Potency (CASKI) | Potency (Es-2) | Potency (HeLa) | Potency (Hek293T) | Potency (JEG-3) | Potency (OV90) | Potency (PA-1) | Potency (Tov-21-G) | Potency (Tov112D) | activity, negative = cell killing [1, 2] -6.4% | activity, negative = cell killing [1, 3] -4.3% | activity, negative = cell killing [1, 4] -14.2% | Potency (astro)

N=C(N)c1ccc(OCCCOc2ccc(C(=N)N)cc2)cc1
active: Potency (astro) 11.2 µM
inactive: outcome (NIH3T3) | Potency (UISO) | Potency (WaGa) | Potency (C33A) | Potency (CAOV3) | Potency (CASKI) | Potency (Es-2) | Potency (HeLa) | Potency (Hek293T) | Potency (JEG-3) | Potency (OV90) | Potency (PA-1) | Potency (SKOV3) | Potency (Tov112D)

CCCCCC[C@@H](CCC)C(=O)O
inactive: outcome (NIH3T3) | Potency (UISO) | Potency (WaGa) | Potency (C33A) | Potency (CAOV3) | Potency (CASKI) | Potency (Es-2) | Potency (HeLa) | Potency (Hek293T) | Potency (JEG-3) | Potency (OV90) | Potency (PA-1) | Potency (SKOV3) | Potency (Tov-21-G) | Potency (Tov112D) | activity, negative = cell killing [1, 2] -11.8% | activity, negative = cell killing [1, 3] -7.11% | activity, negative = cell killing [1, 4] -6.46% | Potency (astro)

CN1N=C(C(N)=O)CCC1=O
inactive: outcome (NIH3T3) | Potency (UISO) | Potency (WaGa) | Potency (C33A) | Potency (CAOV3) | Potency (CASKI) | Potency (Es-2) | Potency (HeLa) | Potency (Hek293T) | Potency (JEG-3) | Potency (OV90) | Potency (Tov-21-G) | Potency (Tov112D)

CC(=O)c1ccc(O)c(C(N)=O)c1
inactive: outcome (NIH3T3) | Potency (UISO) | Potency (WaGa) | Potency (C33A) | Potency (CASKI) | Potency (Es-2) | Potency (HeLa) | Potency (Hek293T) | Potency (JEG-3) | Potency (OV90) | Potency (PA-1) | Potency (SKOV3) | Potency (Tov-21-G) | Potency (Tov112D)

CCNC(=O)NCCCOc1cccc(CN2CCCCC2)c1
active: Potency ([1]; tumour line A) 17.8 µM
inactive: outcome (NIH3T3) | Potency (UISO) | Potency (WaGa) | Potency (C33A) | Potency (CAOV3) | Potency (CASKI) | Potency (Es-2) | Potency (HeLa) | Potency (Hek293T) | Potency (JEG-3) | Potency (PA-1) | Potency (SKOV3) | Potency (Tov-21-G) | Potency (Tov112D) | activity, negative = cell killing [1, 2] -3.43% | activity, negative = cell killing [1, 3] -22.4% | activity, negative = cell killing [1, 4] -25.1% | Potency (astro)

CCC(=O)Oc1ccc2c(c1)CC[C@@H]1[C@@H]2CC[C@@]2(C)[C@H]1C[C@@H](OC(=O)CC)[C@@H]2OC(=O)CC
inactive: outcome (NIH3T3) | Potency (UISO) | Potency (C33A) | Potency (CAOV3) | Potency (CASKI) | Potency (Es-2) | Potency (HeLa) | Potency (Hek293T) | Potency (JEG-3) | Potency (PA-1) | Potency (SKOV3) | Potency (Tov-21-G) | Potency (Tov112D)

CCOC(=O)c1cc(=O)c2c(OCC(COc3cccc4oc(C(=O)OCC)cc(=O)c34)OC(=O)[C@@H](N)CCCCN)cccc2o1
inactive: outcome (NIH3T3) | Potency (UISO) | Potency (C33A) | Potency (CAOV3) | Potency (CASKI) | Potency (Es-2) | Potency (HeLa) | Potency (Hek293T) | Potency (JEG-3) | Potency (OV90) | Potency (PA-1) | Potency (SKOV3) | Potency (Tov-21-G) | Potency (Tov112D)

Cc1cc(CCCOc2c(C)cc(-c3noc(C(F)(F)F)n3)cc2C)on1
inactive: outcome (NIH3T3) | Potency (UISO) | Potency (C33A) | Potency (CAOV3) | Potency (CASKI) | Potency (Es-2) | Potency (HeLa) | Potency (Hek293T) | Potency (JEG-3) | Potency (OV90) | Potency (PA-1) | Potency (SKOV3) | Potency (Tov-21-G) | Potency (Tov112D)

CC(CCc1ccc2c(c1)OCO2)NN (stereo not given)
inactive: outcome (NIH3T3) | Potency (UISO) | Potency (WaGa) | Potency (C33A) | Potency (CAOV3) | Potency (CASKI) | Potency (Es-2) | Potency (HeLa) | Potency (Hek293T) | Potency (JEG-3) | Potency (OV90) | Potency (PA-1) | Potency (Tov-21-G) | Potency (Tov112D) | activity, negative = cell killing [1, 2] -11.1% | activity, negative = cell killing [1, 3] -1.96% | activity, negative = cell killing [1, 4] -0.872% | Potency (astro)

CC(C)CCCC(C)NCCC(C)C (stereo not given)
inactive: outcome (NIH3T3) | Potency (UISO) | Potency (WaGa) | Potency (C33A) | Potency (CAOV3) | Potency (Es-2) | Potency (HeLa) | Potency (Hek293T) | Potency (JEG-3) | Potency (OV90) | Potency (PA-1) | Potency (SKOV3) | Potency (Tov-21-G) | Potency (Tov112D)
